Measured values as given in PubChem BioAssay (EPA / NIEHS).
Records with an inconclusive call do not appear. The source holds several records for some structures; these can differ, active in one and inactive in another. The source made the active and inactive calls. Rule for the calls, unless noted: active = hit-call score of the fitted dose curve at least 0.9, where 1 is the maximum; inactive = score below 0.9.

Legend:
[1] = BSK_BT_PBMCCytotoxicity: PBMC Cytotoxicity Assessment in the BioMAP Diversity Plus: BT Assay (AID 2284225); details: primary human B cells with PBMC;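 note: PBMC viability measured by Alamar Blue dye reduction fluorescence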
Method in brief: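 Viability by Alamar Blue reduction (6 h, ex/em 546/580 nm) after 90 h culture of SEB/TSST-1-activated PBMC (20 ng/mL each) given compound 1 h before activation. DMSO served as baseline for curve fitting.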

[2] = read-out: Secreted IgG (sIgG), gene 3500; assay: BSK_BT_sIgG: BioMAP Diversity Plus: BT Assay for Secreted IgG (sIgG) Biomarker Activity (AID 2284226); details: primary human B cells with PBMC
Method in brief: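 ELISA quantitation of secreted IgG from human B cells co-cultured with PBMC, sampled 24 h post-dosing. Values fitted relative to DMSO vehicle as baseline, positive fitting direction.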

[3] = BSK_BT_Bcell_Proliferation: Viability Assessment in the BioMAP Diversity Plus: BT Assay for B cell Proliferation (AID 2284227); details: primary human B cells with PBMC
Method in brief: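 Read-out is absorbance at 560 nm from sulforhodamine B staining of total protein, reflecting relative cell numbers in a human B cell and PBMC co-culture after 72 h of chemical exposure. Values were referenced to DMSO.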

[4] = read-out: Interleukin 6 (IL6), IL6 (gene 3569); assay: BSK_BT_xIL6: BioMAP Diversity Plus: BT Assay for Interleukin 6 (IL6) Biomarker Activity (AID 2284228); details: primary human B cells with PBMC
Method in brief: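 B cells and peripheral blood mononuclear cells (human primary co-culture) were dosed with chemical, and after 24 h IL-6 released into the medium was measured by Luminex xMAP. Responses were analysed as gain of signal over DMSO control.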

[5] = read-out: Interleukin 17A (IL17A), IL17A (gene 3605); assay: BSK_BT_xIL17A: BioMAP Diversity Plus: BT Assay for Interleukin 17A (IL17A) Biomarker Activity (AID 2284229); details: primary human B cells with PBMC
Method in brief: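 Secreted IL-17A was the measured endpoint, read by Luminex xMAP multiplex in supernatants of a human B cell/PBMC co-culture harvested 24 h after chemical dosing. Signal increase relative to DMSO defined activity.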

[6] = read-out: Tumor necrosis factor (Homo sapiens) (UniProt P01375); assay: BSK_BT_xTNFa: BioMAP Diversity Plus: BT Assay for Tumor necrosis factor alpha (TNF-alpha) Biomarker Activity (AID 2284230); details: primary human B cells with PBMC
Method in brief: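 Human primary co-culture of B cells and peripheral blood mononuclear cells; TNF-alpha in supernatant, 24 h post-dose, Luminex multiplex; DMSO = baseline.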

[7] = read-out: Vascular cell adhesion molecule 1 (VCAM1), VCAM1 (gene 7412); assay: BSK_MyoF_VCAM1: BioMAP Diversity Plus: MyoF Assay for Vascular cell adhesion molecule 1 (VCAM1) Biomarker Activity (AID 2284231); details: primary human lung fibroblasts
Method in brief: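 ELISA read-out of VCAM-1 on human lung fibroblasts 24 h after chemical treatment, with positive-direction curve fitting relative to DMSO controls. Parallel cultures were stained with sulforhodamine B for total protein to flag overt cytotoxicity.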

[8] = TAMU_PeakParms_SingleDonor1434_Chronotropy: Texas A&M University (TAMU) 1.5-hr Human Induced Pluripotent Stem Cell (iPSC)-derived Cardiomyocytes Calcium (Ca+2) Flux Assay for Cardiotoxicity: Chronotropy (changes in peak frequency) (AID 2284217); details: actives raise or lower the signal
Method in brief: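 iPSC-CMs, donor 1434; 4 conc (0.2–100 uM), 0.5% v/v DMSO, 90 min, 37C/5% CO2; Ca2+ flux fluorescence → peak.freq.avg; peak.freq.avg = 0 dropped; bidirectional fit vs DMSO; EC05 POD.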

[9] = IUF_NPC1a_proliferation_area_72hr: Leibniz Research Institute for Environmental Medicine (IUF) 72-hour Neural Progenitor Cell Proliferation Area Assay (NPC1a) (AID 2284208)
Method in brief: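 Spheres of 0.3 mm are plated singly in growth-factor medium and exposed from day 0. After three days at 37C and 5% CO2, sphere area is measured by phase contrast imaging, with activity referenced to DMSO.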

[10] = IUF_NPC1_viability_72hr: Viability Assessment at 72 hours in the Leibniz Research Institute for Environmental Medicine (IUF) Neural Progenitor Cell Proliferation Assay (NPC1) (AID 2284209)
Method in brief: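 Viability was measured by resazurin-to-resorufin fluorescence (alamar blue) after 72 h of continuous exposure without compound renewal. Each well held one hNPC sphere (gestational week 16-19 fetal cortex, 0.25-0.35 mm) cultured in EGF/FGF proliferation medium at 37C and pH 7.2-7.6.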

[11] = CCTE_Mundy_HCI_Cortical_Synap_Neur_Matur_NeuriteSpotCountPerNeuriteLength: CCTE's Synaptogenesis and Neurite Maturation Assay in rat cortical cells for Neurite Spot Count per Neurite Length, Mundy Lab (AID 2284210)
Method in brief: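 Read-out: synaptophysin puncta counted along MAP2-stained neurites, normalised to neurite length, by automated high-content imaging. Rat cortical cells; AraC DIV 5; chemical dosing DIV 7; termination DIV 12. DMSO baseline.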

[12] = CCTE_Mundy_HCI_Cortical_Synap_Neur_Matur_BPCount: CCTE's Synaptogenesis and Neurite Maturation Assay in rat cortical cells for Branch Point Count, Mundy Lab (AID 2284211)
Method in brief: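 HCI read-out of branch points from MAP2/synaptophysin/Hoechst immunofluorescence; rat cortical cultures, AraC DIV 5, dosing DIV 7, fixed DIV 12; fit in positive direction vs DMSO baseline.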

[13] = CCTE_Mundy_HCI_Cortical_NOG_NeuriteCount: CCTE's Neurite Outgrowth Assay in rat cortical cells for Neurite Count, Mundy Lab (AID 2284212);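 note: cells fixed about two days after chemical exposure began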
Method in brief: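 Rat cortical primary cells; compound added 2 h post-plating, 1/10 dilution of working solution. Anti-betaIII-tubulin/AF488 ICC; ArrayScan neurite count vs DMSO.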

[14] = CCTE_Mundy_HCI_Cortical_NOG_NeuriteLength: CCTE's Neurite Outgrowth Assay in rat cortical cells for Neurite Length, Mundy Lab (AID 2284213);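 for AC50: neurites imaged about 48 to 50 h after chemical exposure began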
Method in brief: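 First, rat primary cortical cells were plated and, 2 h later, given test chemical as a 1/10 dilution. Finally, βIII-tubulin immunostaining enabled automated imaging of neurite length.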

[15] = CCTE_Mundy_HCI_Cortical_Synap_Neur_Matur_NeuriteLength: CCTE's Synaptogenesis and Neurite Maturation Assay in rat cortical cells for Neurite Length, Mundy Lab (AID 2284214)
Method in brief: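 Neurite length quantified by automated high-content imaging of MAP2, synaptophysin and Hoechst staining. Rat cortical cells received chemical from DIV 7 to DIV 12 […], glial growth arrested by AraC at DIV 5; DMSO baseline.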

[16] = CCTE_Mundy_HCI_Cortical_Synap_Neur_Matur_NeuriteSpotCountPerNeuron: CCTE's Synaptogenesis and Neurite Maturation Assay in rat cortical cells for Neurite Spot Count per Neuron Count, Mundy Lab (AID 2284215)
Method in brief: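 Rat cortical primary cultures; AraC DIV 5 to arrest glia; dosing + media change DIV 7; fixed DIV 12. Anti-MAP2/anti-synaptophysin, Hoechst nuclei; HCI puncta count per neuron, positive fitting direction vs DMSO.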

[17] = CCTE_Mundy_HCI_Cortical_Synap_Neur_Matur_SynapseCount: CCTE's Synaptogenesis and Neurite Maturation Assay in rat cortical cells for Synapse Count, Mundy Lab (AID 2284218)
Method in brief: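 High-content imaging of synaptophysin puncta per MAP2-positive neuron (Hoechst nuclei) in rat cortical cells exposed DIV 7–12 after glial arrest with AraC at DIV 5; decrease relative to DMSO scored.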

[18] = CCTE_Mundy_HCI_Cortical_Synap_Neur_Matur_NeuriteCount: CCTE's Synaptogenesis and Neurite Maturation Assay in rat cortical cells for Neurite Count, Mundy Lab (AID 2284222);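 note: exposure from day 7 to day 12 in vitro with readout at day 12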
Method in brief: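 Primary rat cortical cells were plated, treated with AraC at DIV 5, then exposed to chemicals from DIV 7 through DIV 12. After fixation and immunostaining for MAP2 and synaptophysin, imaging quantified neurites, with DMSO as the negative control.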

[19] = CCTE_Mundy_HCI_Cortical_Synap_Neur_Matur_CellBodySpotCount: CCTE's Synaptogenesis and Neurite Maturation Assay in rat cortical cells for Cell Body Spot Count, Mundy Lab (AID 2284223)
Method in brief: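 Rat cortical neurons; AraC @ DIV 5; dose + media change DIV 7; fix DIV 12; anti-MAP2/anti-synaptophysin IF, Hoechst; HCI count of soma synaptophysin puncta/neuron; DMSO = negative control.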

[20] = CCTE_Mundy_HCI_hNP1_Pro_ResponderAvgInten: CCTE's Proliferation Assay in human neuroprogenitor cells, Mundy Lab (AID 2284224; active = hit-call score of the fitted dose curve at least 0.9, where 1 is the maximum;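 note: human neural progenitor cells hNP1 derived from WA09 embryonic stem cells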)
Method in brief: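 Proliferation read as average intensity of BrdU-positive cells, imaged at 26.25 h post-dosing: chemical exposure started after 40–44 h culture, BrdU during final 4 h, paraformaldehyde fixation. Positive-direction fit relative to DMSO.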

Measured: AC50

Tumor necrosis factor (Homo sapiens), sequence (P01375 whole entry, looked up): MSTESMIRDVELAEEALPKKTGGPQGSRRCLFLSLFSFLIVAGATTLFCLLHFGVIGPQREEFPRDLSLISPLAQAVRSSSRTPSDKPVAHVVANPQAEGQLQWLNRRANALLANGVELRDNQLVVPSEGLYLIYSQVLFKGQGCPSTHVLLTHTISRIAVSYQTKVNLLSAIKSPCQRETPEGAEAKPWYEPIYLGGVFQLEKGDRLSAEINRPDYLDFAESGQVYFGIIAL

CCO[Si](CCCN=C=O)(OCC)OCC
inactive: [1] | [2] | [3] | [4] | [5] | [6] | [7]

c1ccc2c(c1)ccc1ncccc12
inactive: [1] | [2] | [3] | [5] | [6] | [7]
active: [4] 1.14 µM

CCCCC/C=C\C/C=C\CCCCCCCC(=O)OC
active: [1] 24.3 µM | [2] 20 µM | [3] 26.3 µM | [4] 24.8 µM | [5] 23.8 µM | [6] 30 µM
inactive: [7]

O=C(Cl)c1cc(C(=O)Cl)cc(C(=O)Cl)c1
active: [1] 28 µM | [2] 14.6 µM | [3] 29.3 µM | [4] 27.6 µM | [5] 15.4 µM | [6] 31.9 µM | [7] 35.3 µM

N#[N+]c1ccc2c(S(=O)(=O)[O-])cccc2c1O
inactive: [1] | [2] | [3] | [4] | [5] | [6] | [7]

C/C=C\C/C=C/CCCCCCCCOC(C)=O
inactive: [7]
active: [1] 20 µM | [2] 17 µM | [3] 28 µM | [4] 15.2 µM | [5] 15.1 µM | [6] 20 µM

COCc1c(C(C)C)nc(C(C)C)c(/C=C/[C@@H](O)C[C@@H](O)CC(=O)O)c1-c1ccc(F)cc1
active: [2] 0.0231 µM | [3] 0.24 µM | [4] 0.494 µM | [5] 0.312 µM | [6] 0.512 µM | [7] 0.0229 µM
inactive: [1]

CCOc1nc(F)cc2nc(S(=O)(=O)Nc3c(Cl)cccc3C(=O)OC)nn12
inactive: [1] | [2] | [3] | [4] | [5] | [6] | [7]

O=C(O)CCCC[C@@H]1SC[C@@H]2NC(=O)N[C@@H]21
inactive: [8]

Nc1ncn([C@@H]2O[C@H](CO)[C@@H](O)[C@H]2O)c(=O)n1
active: [14] 7.87 µM | [20] 8.32 µM
inactive: [9] | [10] | [11] | [12] | [13] | [14] | [15] | [16] | [17] | [18] | [19]

CC(C)C(=O)C(C)C
inactive: [1] | [2] | [3] | [4] | [5] | [6] | [7]

C=CC=CC=CCCCCC
active: [2] 7.13 µM | [4] 6.43 µM
inactive: [1] | [3] | [5] | [6] | [7]

S=C(NC1CCCCC1)NC1CCCCC1
active: [2] 20 µM | [3] 31.2 µM
inactive: [1] | [4] | [5] | [6] | [7]

C=CCOCC(O)CCl (configuration not stated)
active: [2] 20 µM
inactive: [1] | [3] | [4] | [5] | [6] | [7]

CC(C)(c1cc(Br)c(OCCO)c(Br)c1)c1cc(Br)c(OCCO)c(Br)c1
active: [2] 8.71 µM | [3] 21.2 µM | [4] 16.2 µM | [5] 20.8 µM | [6] 30.2 µM | [7] 7.89 µM
inactive: [1]

CCCCC(CC)COC(=O)c1ccccc1O (configuration not stated)
active: [2] 7.14 µM
inactive: [1] | [3] | [4] | [5] | [6] | [7]
